Results reported in PubChem BioAssay (EPA / NIEHS).
Results filed as inconclusive are left out. The source made the active and inactive calls. The calls were made as follows: active = hit-call score of the fitted dose curve at least 0.9, where 1 is the maximum; inconclusive = response in the unintended direction; inactive = score below 0.9.

The molecules below were run against Androgen receptor (Homo sapiens) (UniProt P10275) (assay: ATG_AR_TRANS: Attagene TRANS-FACTORIAL HepG2 Assay for human Androgen Receptor (AR) (AID 2282973)). Conditions: HepG2 Attagene TRANS-FACTORIAL AR reporter transcription.
In short: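 Transfected HepG2, 24 h treatment, chimeric NR-Gal4 driving GAL4-UAS reporters. mRNA induction by RT-PCR/capillary electrophoresis fluorescence; DMSO as negative control and baseline.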

Androgen receptor (Homo sapiens), sequence (P10275 whole entry, looked up, the tested form may be a part): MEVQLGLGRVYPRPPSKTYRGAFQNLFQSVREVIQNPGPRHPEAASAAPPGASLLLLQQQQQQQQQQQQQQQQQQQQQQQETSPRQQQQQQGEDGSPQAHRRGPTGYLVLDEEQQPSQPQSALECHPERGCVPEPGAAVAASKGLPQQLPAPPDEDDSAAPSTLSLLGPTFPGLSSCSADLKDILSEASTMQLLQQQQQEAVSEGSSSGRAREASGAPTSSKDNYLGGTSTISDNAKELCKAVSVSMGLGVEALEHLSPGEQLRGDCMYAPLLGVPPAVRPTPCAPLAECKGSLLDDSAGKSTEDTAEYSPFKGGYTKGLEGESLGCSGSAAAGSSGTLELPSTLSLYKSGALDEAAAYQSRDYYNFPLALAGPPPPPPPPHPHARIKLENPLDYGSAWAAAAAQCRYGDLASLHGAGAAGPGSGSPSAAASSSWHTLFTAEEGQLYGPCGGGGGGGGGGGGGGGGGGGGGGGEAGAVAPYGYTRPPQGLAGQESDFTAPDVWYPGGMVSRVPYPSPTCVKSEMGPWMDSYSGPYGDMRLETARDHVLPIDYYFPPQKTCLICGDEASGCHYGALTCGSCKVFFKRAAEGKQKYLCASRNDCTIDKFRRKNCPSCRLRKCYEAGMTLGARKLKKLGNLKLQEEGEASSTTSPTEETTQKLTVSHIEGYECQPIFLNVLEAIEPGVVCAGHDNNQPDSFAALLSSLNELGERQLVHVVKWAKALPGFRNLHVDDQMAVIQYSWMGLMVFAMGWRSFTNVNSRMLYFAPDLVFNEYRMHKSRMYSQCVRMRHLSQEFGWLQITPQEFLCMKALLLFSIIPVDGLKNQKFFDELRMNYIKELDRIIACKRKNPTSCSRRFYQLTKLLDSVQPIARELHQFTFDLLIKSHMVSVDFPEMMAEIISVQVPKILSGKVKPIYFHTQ

| SMILES | outcome |
| --- | --- |
| CC(C)CCOCc1ccccc1 | inactive |
| Oc1ccc(Cl)cc1Cc1cc(Cl)ccc1O | inactive |
| CC(=O)N(C)C | inactive |
| FC(F)=C(F)C(F)(F)C(F)(F)C(F)(F)C(F)(F)C(F)(F)C(F)(F)F | inactive |
| NCC1CCCC(CN)C1 (stereo not drawn) | inactive |
| c1cc[nH]c1 | inactive |
| CC(O)COc1ccccc1 (stereo not drawn) | inactive |
| CC(C=O)Cc1ccc(C(C)(C)C)cc1 (stereo not drawn) | inactive |
| CCc1c(Br)c(Br)c(Br)c(Br)c1Br | inactive |
| CCCCCCOC(=O)C(C)CC (stereo not drawn) | inactive |
| CCCOCCOCCOCCO | inactive |
| O=C(O)C(F)(F)OC(F)(F)C(F)(F)OC(F)(F)C(F)(F)OC(F)(F)C(F)(F)C(F)(F)C(F)(F)F | inactive |
| O=C(C=Cc1ccccc1)OCC=Cc1ccccc1 | inactive |
| C=CC(=O)OCCOC1C2CCC1C1CC=CC12 (stereo not drawn) | inactive |
| COc1ccccc1OCC(O)CO (stereo not drawn) | inactive |
| FC(F)(F)C(F)(F)C(F)(F)C(F)(F)C(F)(F)C(F)(F)C(F)(F)C(F)(F)F | inactive |
| CC1CCC(C(C)C)C(O)C1 (stereo not drawn) | inactive |
| CCOc1cccc(-n2cc(C(=O)N3CCN(c4cc(C(=O)O)c5ccccc5c4)CC3)nc2-c2ccc(C)cc2)c1 | inactive |
